Out of some 300,000 compounds screened, about 37,000 (12%) were called active. The list comes from a sample in which actives are over-represented; it also holds similar structures and randomly drawn compounds. A number with no mark means an inactive call. Rule as the data show it: active = max response mostly above about 13% (no sharp cut-off); inactive = mostly below about 14%.
Assay: Cycloheximide Counterscreen for Small Molecule Inhibitors of Shiga Toxin; also: read at 38.3 µM for the half of the compounds with a filed dose; 0% is about no effect
Conditions: cell reporter, cycloheximide protein synthesis inhibition counterscreen; hits give high values

Row | SMILES | max response
1 | Fc1ccc(Cl)cc1-c1nc(Nc2ccncc2)c2nccnc2n1 | 1.12%
2 | O=[N+]([O-])c1cccc(Nc2c3ccccc3nc3ccccc23)c1 | 4.55%
3 | COc1ccc(-c2cc(C(=O)NCCCN3CCOCC3)no2)cc1 | 2.58%
4 | CC1(c2ccc3ccccc3c2)NC(=O)N(CC(N)=O)C1=O (configuration not stated) | -1.55%
5 | CCCCCOC(=O)NCCOC(=O)Nc1ccc(C(=O)OCC)cc1 | -1.37%
6 | Fc1ccc2c(c1)C(c1cccnc1)=NNC(c1cccs1)=N2 | 14.7%
7 | COc1ccc(N2C(=O)NC(NS(=O)(=O)c3ccc(Cl)cc3)(C(F)(F)F)C2=O)cc1 (configuration not stated) | -5.1%
8 | CCn1nc(C)cc1C(=O)N1CCCC(C(=O)c2cccc(OC)c2)C1 (configuration not stated) | 2.78%
9 | CC(=O)N1C(=O)C2(Nc3ccccc3N2)c2ccccc21 | -2.2%
10 | CCn1nc(C)c(NC(=O)/C=C/c2ccc(OC)c(COc3ccc(Br)cc3)c2)c1C | 2.79%
11 | Cc1ccc(-c2nnc(Nc3ccc(C(=O)N(C)C)cc3)c3ccccc23)cc1S(N)(=O)=O | -2.16%
12 | CCN(C(=O)Cc1nc(N)n[nH]1)C1(C(=O)Nc2ccccc2)CCCCC1 | -6.07%
13 | COc1ccc(C2(CNC(=O)C(c3ccccc3)c3ccccc3)CCOCC2)cc1OC | 4.44%
14 | CC(=O)Cc1nsc(NC(=O)c2csc3c2CCCC3)n1 | 16.6% (active)
15 | CCOc1ccc(/C=N\NC(=O)c2c(C)nc3cc(C)ccn23)cc1 | 0.972%
16 | Cc1nnc(SCc2nc3ccccc3nc2C)s1 | -3.4%
17 | CC(C)CC(=O)N/C(N)=N/c1nc2ccccc2s1 | 44.8% (active)
18 | CC(=O)c1nc2ccccc2n1Cc1ccccc1 | -1.93%
19 | Cc1ccccc1C(=O)NC(=S)NC1CC1 | 19.1% (active)
20 | CCCCOc1ccc(-c2ncc(C(=O)OCC)c(N)n2)cc1 | 42.2% (active)
21 | C=CCCC(=O)Nc1nc(C)c(-c2csc(Nc3ccc(Cl)cc3)n2)s1 | -1.48%
22 | Cc1ccccc1-n1nc(C)c2cc(C(=O)NC3CC3)sc21 | 13.7%
23 | CNC(=O)C1CCN(S(=O)(=O)c2c(C)noc2/C=C/c2cccc(C)c2)CC1 | -3.52%
24 | Cc1nnc(NC(=O)Nc2ccc(Cl)c(Cl)c2)s1 | -2.3%
25 | Cn1c(SCC(=O)N/N=C/c2ccc(O)c(O)c2)nc2ccccc21 | -3.26%
26 | Cc1ccc(C(=O)c2coc3ccc(O)c(CN(C)C)c23)cc1 | -0.656%
27 | COc1ccccc1CCNC(=O)C1CCN(C(=O)/C=C/c2ccccc2)CC1 | 14.7% (active)

From PubChem BioAssay AID2314 (National Center for Advancing Translational Sciences (NCATS), 2010)
